Screening data deposited in PubChem by several laboratories.
iPSC survival up – enhancers of single-cell hiPSC survival, primary screen, ATPlite luminescence; 360,000 compounds, 0.044% hits; 100% = ROCK inhibitor wells, 0% = DMSO; AID 602274, 2012; survival enhancement, % at 20 µM; in the data active = survival enhancement above about 18%;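 note: cells exposed to compounds for 16 hours before the ATP read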
H9c2 protect – cardioprotection against H2O2-induced cell death, primary screen, uHTS, H9c2 cells, ATPLite luminescence | H9c2 cardiomyocytes, H2O2 injury protection, 2 h | protection from H2O2 cell death, % at 20 µM | 360,000 compounds, 0.63% hits | AID 588492, 2011;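 active = compounds giving at least 50% protection of heart cells from peroxide-induced death in the single-dose screen, raw or plate-pattern-corrected value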;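 note: 0% = DMSO wells with peroxide and 100% = DMSO wells without peroxide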
Myeloid diff MLP – induction of myeloid progenitor differentiation, primary screen, cell-based, flow cytometry, MLPCN library. ER-HoxA9 myeloid progenitors, lysozyme-GFP differentiation. calls only at 10 µM. 360,000 compounds, 1% hits;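 active = normalized GFP-positive differentiation at or above the plate's own cutoff, the solvent-only control mean plus 3 SD; inconclusive = no clear call, values can overlap the other calls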;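 note: cells exposed to compound for four days before flow analysis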
beta cell repl – inducers of MIN6 beta-cell proliferation, primary screen, ATP luminescence, uHTS; MIN6 cells proliferation, ATPlite luminescence, 48 h; cells starved in 0.2% serum; 100% = growth in 10% serum; proliferation, % at 10 µM; AID 2380, 2010; 330,000 compounds, 0.29% hits;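 active = compounds whose signal lies at least 3.5 SD above the mean of all wells on their plate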;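 note: 0% = DMSO-treated cells in low-serum medium and 100% = 10% serum control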
ABCB6 inh MLPCN – ABCB6 transporter inhibitors, primary screen, K562-ABCB6 cells, flow cytometry, MLPCN library; ATP-binding cassette sub-family B member 6 (Homo sapiens), Q9NP58; 360,000 compounds, 0.19% hits; AID 602162, 2011; K562-ABCB6 porphyrin accumulation, 1 h; active compounds read low; fluorescence ratio to DMSO, % at 10 µM;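 active = fluorescence ratio to DMSO below 75%, the collection mean minus 3 SD; inconclusive = too few cells collected in the well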;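 note: signal is porphyrin accumulated inside mitochondria; 100% equals median channel fluorescence of DMSO control wells; lower ratio means ABCB6 inhibition with less porphyrin fluorescence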
Target sequence (Q9NP58 whole entry, looked up): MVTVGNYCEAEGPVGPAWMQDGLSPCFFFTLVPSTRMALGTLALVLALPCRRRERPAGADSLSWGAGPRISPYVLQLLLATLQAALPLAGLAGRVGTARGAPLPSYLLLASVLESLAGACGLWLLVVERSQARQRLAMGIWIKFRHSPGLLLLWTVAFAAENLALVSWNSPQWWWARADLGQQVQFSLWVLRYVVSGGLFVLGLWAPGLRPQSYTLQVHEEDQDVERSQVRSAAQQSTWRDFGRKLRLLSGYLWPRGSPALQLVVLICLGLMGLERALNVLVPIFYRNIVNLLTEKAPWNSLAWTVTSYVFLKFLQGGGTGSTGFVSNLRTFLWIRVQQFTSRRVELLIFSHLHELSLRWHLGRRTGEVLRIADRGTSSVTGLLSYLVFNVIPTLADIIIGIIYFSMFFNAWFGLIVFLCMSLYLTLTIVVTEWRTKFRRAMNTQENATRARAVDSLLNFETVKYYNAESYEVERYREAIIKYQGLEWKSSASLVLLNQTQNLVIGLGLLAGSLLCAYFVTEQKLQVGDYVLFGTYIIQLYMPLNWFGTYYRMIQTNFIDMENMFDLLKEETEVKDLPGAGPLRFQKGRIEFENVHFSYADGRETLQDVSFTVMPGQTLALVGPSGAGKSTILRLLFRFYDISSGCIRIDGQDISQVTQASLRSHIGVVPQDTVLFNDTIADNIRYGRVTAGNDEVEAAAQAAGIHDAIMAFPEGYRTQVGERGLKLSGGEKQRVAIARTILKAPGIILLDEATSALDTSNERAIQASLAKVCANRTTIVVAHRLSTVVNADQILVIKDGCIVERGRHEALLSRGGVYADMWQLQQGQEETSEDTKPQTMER
Myeloid diff CP1 – inducers of myeloid progenitor differentiation, confirmation, cell-based, GFP/Mac1 flow cytometry, cherry pick 01; calls only; 2,300 compounds, 2% hits; shares compounds with Myeloid diff MLP; ER-HoxA9 myeloid progenitors, GFP/Mac1 double-positive flow; AID 651706, 2012;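 active = share of green or green-and-red cells above 9 and 9% in run 1 or 4 and 3% in run 2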
GFP autofluor – counter-screen for myeloid differentiation promoters: compound fluorescence; shares compounds with Myeloid diff MLP; ER-HoxA9 myeloid progenitors, no estrogen, GFP autofluorescence flow cytometry; vehicle wells 0%, positive control 100%; fluorescence response, % (concentration not given with the values); 2,300 compounds, 7.4% hits;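 active = over 5% cells positive for green fluorescent reporter, or over 2% positive for both it and APC stain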;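 note: range taken on the double positive population between DMSO and positive control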
An asterisk follows results filed as active. Sampled rows, rich in hits. Any-hit rate of the full collection: about 2.2%.

What do the screens show for `Cc1ccc(-c2nnc(-c3ccc(NC(=O)Cc4cccs4)cc3)o2)cc1`?
iPSC survival up: -2.1; H9c2 protect: -8.3; Myeloid diff MLP: active; beta cell repl: -4.1; ABCB6 inh MLPCN: 104.0; Myeloid diff CP1: inactive; GFP autofluor: 0.0

Results for C/C(=N\NC(=O)c1ccc2c(c1)OCO2)c1ccc(NC(=O)CCCC(=O)O)cc1 ?
iPSC survival up: 0.4; H9c2 protect: -0.9; Myeloid diff MLP: inactive; beta cell repl: 4.2; ABCB6 inh MLPCN: 85.0; Myeloid diff CP1: inactive; GFP autofluor: 0.0

Results for c1ccc(Cc2c(-c3ccccc3)nc3c4ccccc4ccn23)cc1 ?
iPSC survival up: -2.1; H9c2 protect: -11.4; Myeloid diff MLP: active; ABCB6 inh MLPCN: 102.0; Myeloid diff CP1: inactive; GFP autofluor: 0.4

How did CCC1c2ccc(C)n2CCN1C(=O)Nc1cc(Cl)ccc1OC (configuration not stated) do in these assays?
iPSC survival up: 1.6; H9c2 protect: 2.6; beta cell repl: -5.1; ABCB6 inh MLPCN: 131.0; Myeloid diff CP1: inactive; GFP autofluor: 1.0

What do the screens show for `c1ccc2c(c1)CCc1c(-c3ccncc3)n[nH]c1-2`?
iPSC survival up: -0.4; H9c2 protect: -11.7; Myeloid diff MLP: active; beta cell repl: 0.6; ABCB6 inh MLPCN: 97.0; Myeloid diff CP1: inactive; GFP autofluor: 0.3

What do the screens show for `CCOC(=O)C1(Nc2nccs2)Sc2ccccc2NC1=O` (configuration not stated)?
iPSC survival up: -2.3; H9c2 protect: -4.1; Myeloid diff MLP: active; beta cell repl: -3.1; ABCB6 inh MLPCN: 100.0; Myeloid diff CP1: inactive; GFP autofluor: 0.4

How did CNS(=O)(=O)c1cc(NC(=O)c2cncn2-c2ccccc2)ccc1C do in these assays?
iPSC survival up: 2.7; H9c2 protect: 2.2; Myeloid diff MLP: inactive; beta cell repl: 0.0; ABCB6 inh MLPCN: 101.0

What do the screens show for `Cc1ccc(S(=O)(=O)N2[C@@H](c3ccc4c(c3)OCO4)C(C(=O)O)=C[C@H]2CC2CCCC2)cc1`?
iPSC survival up: -1.3; H9c2 protect: -13.3; Myeloid diff MLP: active; beta cell repl: -2.1; ABCB6 inh MLPCN: 103.0; Myeloid diff CP1: inactive; GFP autofluor: 0.0

Results for Cc1ccc2c(CSc3nnnn3C)cc(=O)oc2c1 ?
iPSC survival up: -0.2; H9c2 protect: 4.4; Myeloid diff MLP: inactive; beta cell repl: 1.0; ABCB6 inh MLPCN: 102.0

How did COc1ccc(-c2noc(C3CCCN(S(=O)(=O)c4cccc(Cl)c4C)C3)n2)cc1OC (configuration not stated) do in these assays?
iPSC survival up: -0.7; H9c2 protect: -0.5; Myeloid diff MLP: inactive; beta cell repl: -3.1; ABCB6 inh MLPCN: 100.0

How did O=C1CCC/C(=N/NC(=O)c2sc3ccccc3c2Cl)C1 do in these assays?
iPSC survival up: 1.0; H9c2 protect: 5.2; Myeloid diff MLP: inactive; beta cell repl: -2.7; ABCB6 inh MLPCN: 195.0; Myeloid diff CP1: inactive; GFP autofluor: 0.0

How did O=c1cc(N2CCOCC2)[nH]c(=O)n1C1CCCCC1 do in these assays?
iPSC survival up: 1.3; H9c2 protect: 0.2; Myeloid diff MLP: inactive; beta cell repl: -2.2; ABCB6 inh MLPCN: 93.0

How did CCc1nnc(NC(=O)CCS(=O)(=O)Cc2ccccc2)s1 do in these assays?
iPSC survival up: -0.6; H9c2 protect: 22.6; Myeloid diff MLP: active; beta cell repl: -0.7; ABCB6 inh MLPCN: 96.0; Myeloid diff CP1: inactive; GFP autofluor: 1.0

What do the screens show for `Cc1ccc(OCC(=O)N2CCCCC2)c(Br)c1`?
iPSC survival up: -1.6; H9c2 protect: 1.6; Myeloid diff MLP: inactive; beta cell repl: 0.9; ABCB6 inh MLPCN: 79.0; Myeloid diff CP1: inactive; GFP autofluor: 0.2

What do the screens show for `Cc1ccc(-c2noc(CN(C(=O)CCN3C(=O)c4ccccc4C3=O)C(C)C)n2)cc1`?
iPSC survival up: 0.1; H9c2 protect: -6.0; Myeloid diff MLP: active; beta cell repl: 0.4; ABCB6 inh MLPCN: 95.0; Myeloid diff CP1: inactive; GFP autofluor: 0.5

Results for COc1cc2nc(CN(C)Cc3nc4ccccc4c(=O)[nH]3)[nH]c(=O)c2cc1OC ?
iPSC survival up: 11.1; H9c2 protect: 54.9*; Myeloid diff MLP: inactive; beta cell repl: -3.2; ABCB6 inh MLPCN: 104.0; Myeloid diff CP1: inactive; GFP autofluor: 0.4

Results for Cc1cc(N2CCCCC2)nc(N)n1 ?
iPSC survival up: 1.1; H9c2 protect: 7.6; Myeloid diff MLP: active; beta cell repl: 1.1; ABCB6 inh MLPCN: 105.0; Myeloid diff CP1: inactive; GFP autofluor: 0.0

What do the screens show for `O=C(NNC(=O)C12CC3CC(CC(C3)C1)C2)c1ccccc1[N+](=O)[O-]`?
iPSC survival up: 0.7; H9c2 protect: -0.7; Myeloid diff MLP: inactive; beta cell repl: 0.0; ABCB6 inh MLPCN: 103.0; Myeloid diff CP1: inactive; GFP autofluor: 0.0

What do the screens show for `O=C(NC1CCCCC1)C(c1cccc2ccccc12)n1c(=O)c(-c2cc3ccccc3[nH]2)nc2ccccc21` (configuration not stated)?
Myeloid diff MLP: inactive

How did Cc1cccc(NC(=O)CCc2nc3sc4c(c3c(=O)[nH]2)CCCC4)n1 do in these assays?
iPSC survival up: -0.5; H9c2 protect: 7.4; Myeloid diff MLP: inactive; beta cell repl: -4.3; ABCB6 inh MLPCN: 99.0

Results for C[C@H](N=C1NS(=O)(=O)c2ccccc21)C(=O)OCc1cc([N+](=O)[O-])cc2c1OCOC2 ?
iPSC survival up: 0.0; H9c2 protect: -3.8; Myeloid diff MLP: inactive; beta cell repl: -0.5; ABCB6 inh MLPCN: 96.0

What do the screens show for `CC(C)CNS(=O)(=O)c1ccc(CCC(=O)Nc2cc(Cl)ccc2Oc2ccccc2)cc1`?
iPSC survival up: -3.3; H9c2 protect: -13.8; Myeloid diff MLP: inactive; beta cell repl: -3.1; ABCB6 inh MLPCN: 97.0

Results for CC(C)(C)C(=O)Nc1ccc(-c2cn3ccsc3n2)cc1 ?
iPSC survival up: -5.6; H9c2 protect: -41.5; Myeloid diff MLP: inactive; beta cell repl: -3.0; ABCB6 inh MLPCN: 90.0; Myeloid diff CP1: inactive; GFP autofluor: 0.0

How did CCCCc1n[nH]c2c1/C(=N/O)CC(C)(C)C2 do in these assays?
iPSC survival up: -1.2; H9c2 protect: -8.6; Myeloid diff MLP: inactive; beta cell repl: -1.7; ABCB6 inh MLPCN: 93.0

Results for O=c1[nH][nH]c(-c2ccccc2O)c1C(C[N+](=O)[O-])c1ccc(Cl)cc1Cl (configuration not stated) ?
iPSC survival up: 1.4; H9c2 protect: 6.5; Myeloid diff MLP: inactive; beta cell repl: 0.0; ABCB6 inh MLPCN: 99.0; Myeloid diff CP1: inactive; GFP autofluor: 1.1
